About 2,000 (36%) of roughly 5,500 compounds were called active. About 18% were inconclusive and are not listed. Cut-off read from the data, not from the text of the source: active = normalized growth mostly below about 0.91 (no sharp cut-off); inconclusive = no clear call, values can overlap the other calls; inactive = mostly above about 0.92. Some of the results follow.
Assay: chemical genetic growth profiling, strain panel (AID 1159580);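 note: tested at 20 µM; growth read once vehicle control cultures reached saturation at 30 °C; 1 = growth at the plate median or of vehicle wells; lower values mean less growth of the strain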
Conditions: growth OD

Measured: normalized growth

C=C1c2cccc(O)c2C(O)=C2C(=O)[C@]3(O)C(O)=C(C(N)=O)C(=O)[C@@H](N(C)C)[C@@H]3[C@@H](O)[C@H]12
inactive: S. cerevisiae deletion strains, locus YJR075W, strain HOC1, active compounds read low 0.992 | S. cerevisiae deletion strains, locus YKL009W, strain mrt4, active compounds read low 1.03 | S. cerevisiae deletion strains, locus YKL068W, active compounds read low 0.989 | S. cerevisiae deletion strains, locus YKL085W, strain MDH1 (second series), active compounds read low 0.978 | S. cerevisiae deletion strains, locus YKL085W, strain MDH1, active compounds read low 0.978 | S. cerevisiae deletion strains, locus YKL160W, strain elf1, active compounds read low 1.02 | S. cerevisiae deletion strains, locus YKL190W, strain CNB1, active compounds read low 0.992 | S. cerevisiae deletion strains, locus YKR001C, strain vps1, active compounds read low 0.961 | S. cerevisiae deletion strains, locus YKR026C, strain gcn3, active compounds read low 0.994 | S. cerevisiae deletion strains, locus YLL001W, strain dnm1, active compounds read low 1.01 | S. cerevisiae deletion strains, locus YLL026W, active compounds read low 1.02 | S. cerevisiae deletion strains, locus YLL041C, strain sdh2, active compounds read low 1.02 | S. cerevisiae deletion strains, locus YLR027C, strain aat2, active compounds read low 1.01 | S. cerevisiae deletion strains, locus YLR039C, strain RIC1, active compounds read low 0.94 | S. cerevisiae deletion strains, locus YLR058C, strain SHM2, active compounds read low 0.975 | S. cerevisiae deletion strains, locus YLR102C, strain apc9, active compounds read low 1 | S. cerevisiae deletion strains, locus YLR113W, strain HOG1, active compounds read low 0.986 | S. cerevisiae deletion strains, locus YLR221C, strain rsa3, active compounds read low 0.996 | S. cerevisiae deletion strains, locus YLR258W, strain gsy2, active compounds read low 1 | S. cerevisiae deletion strains, locus YLR262C, strain YPT6 (second series), active compounds read low 1.01 | S. cerevisiae deletion strains, locus YLR262C, strain YPT6, active compounds read low 0.967 | S. cerevisiae deletion strains, locus YLR268W, strain sec22, active compounds read low 0.905 | S. cerevisiae deletion strains, locus YLR320W, strain mms22, active compounds read low 1.01 | S. cerevisiae deletion strains, locus YLR330W, strain CHS5, active compounds read low 0.969 | S. cerevisiae deletion strains, locus YLR342W, strain FKS1 (second series), active compounds read low 0.979 | S. cerevisiae deletion strains, locus YLR342W, strain FKS1, active compounds read low 1.01 | S. cerevisiae deletion strains, locus YLR357W, strain rsc2, active compounds read low 1.01 | S. cerevisiae deletion strains, locus YLR370C, strain arc18, active compounds read low 1.02 | S. cerevisiae deletion strains, locus YLR371W, strain rom2, active compounds read low 0.991 | S. cerevisiae deletion strains, locus YLR384C, strain iki3, active compounds read low 1.03 | S. cerevisiae deletion strains, locus YLR418C, strain cdc73, active compounds read low 0.972 | S. cerevisiae deletion strains, locus YML016C, strain PPZ1, active compounds read low 0.979 | S. cerevisiae deletion strains, locus YML032C, strain rad52, active compounds read low 0.959 | S. cerevisiae deletion strains, locus YML120C, strain ndi1, active compounds read low 1.01 | S. cerevisiae deletion strains, locus YML124C, strain tub3, active compounds read low 0.991 | S. cerevisiae deletion strains, locus YMR058W, strain fet3, active compounds read low 0.986 | S. cerevisiae deletion strains, locus YMR078C, strain ctf18, active compounds read low 1 | S. cerevisiae deletion strains, locus YMR125W, strain sto1, active compounds read low 0.998 | S. cerevisiae deletion strains, locus YMR129W, active compounds read low 0.998 | S. cerevisiae deletion strains, locus YMR205C, strain PFK2, active compounds read low 1.02 | S. cerevisiae deletion strains, locus YMR223W, strain ubp8, active compounds read low 0.992 | S. cerevisiae deletion strains, locus YMR231W, strain pep5, active compounds read low 1.01 | S. cerevisiae deletion strains, locus YMR263W, strain SAP30, active compounds read low 0.976 | S. cerevisiae deletion strains, locus YMR307W, strain GAS1, active compounds read low 1.02 | S. cerevisiae deletion strains, locus YNL067W, strain RPL9B, active compounds read low 0.95 | S. cerevisiae deletion strains, locus YNL071W, strain lat1, active compounds read low 1.03 | S. cerevisiae deletion strains, locus YNL128W, strain TEP1, active compounds read low 0.976 | S. cerevisiae deletion strains, locus YNL153C, strain GIM3, active compounds read low 0.925 | S. cerevisiae deletion strains, locus YNL183C, strain NPR1, active compounds read low 0.922 | S. cerevisiae deletion strains, locus YNL209W, strain ssb2, active compounds read low 1.01 | S. cerevisiae deletion strains, locus YNL233W, strain BNI4, active compounds read low 0.965 | S. cerevisiae deletion strains, locus YNL248C, strain rpa49, active compounds read low 1.06 | S. cerevisiae deletion strains, locus YNL250W, strain rad50, active compounds read low 0.987 | S. cerevisiae deletion strains, locus YNL271C, strain bni1, active compounds read low 0.954 | S. cerevisiae deletion strains, locus YNL298W, strain CLA4, active compounds read low 0.981 | S. cerevisiae deletion strains, locus YNL307C, strain MCK1, active compounds read low 1 | S. cerevisiae deletion strains, locus YNL322C, strain KRE1 (second series), active compounds read low 1.01 | S. cerevisiae deletion strains, locus YNL322C, strain KRE1, active compounds read low 0.991 | S. cerevisiae deletion strains, locus YNR049C, strain mso1, active compounds read low 1.04 | S. cerevisiae deletion strains, locus YNR052C, strain pop2, active compounds read low 0.982 | S. cerevisiae deletion strains, locus YOL006C, strain TOP1, active compounds read low 0.891 | S. cerevisiae deletion strains, locus YOL012C, strain htz1 0.75 | S. cerevisiae deletion strains, locus YOL147C, strain pex11, active compounds read low 0.995 | S. cerevisiae deletion strains, locus YOR001W, strain rrp6, active compounds read low 1.04 | S. cerevisiae deletion strains, locus YOR061W, strain CKA2, active compounds read low 0.979 | S. cerevisiae deletion strains, locus YOR069W, strain VPS5, active compounds read low 1 | S. cerevisiae deletion strains, locus YOR070C, strain gyp1, active compounds read low 1 | S. cerevisiae deletion strains, locus YOR080W, strain dia2, active compounds read low 1.02 | S. cerevisiae deletion strains, locus YOR083W, strain WHI5, active compounds read low 1.01 | S. cerevisiae deletion strains, locus YOR106W, strain vam3, active compounds read low 1.01 | S. cerevisiae deletion strains, locus YOR136W, strain idh2, active compounds read low 1 | S. cerevisiae deletion strains, locus YOR144C, strain elg1, active compounds read low 1 | S. cerevisiae deletion strains, locus YOR184W, strain ser1, active compounds read low 0.98 | S. cerevisiae deletion strains, locus YOR231W, strain MKK1, active compounds read low 0.964 | S. cerevisiae deletion strains, locus YOR265W, strain rbl2, active compounds read low 1.01 | S. cerevisiae deletion strains, locus YOR270C, strain vph1, active compounds read low 1 | S. cerevisiae deletion strains, locus YOR290C, strain snf2, active compounds read low 0.998 | S. cerevisiae deletion strains, locus YOR316C, strain cot1, active compounds read low 0.988 | S. cerevisiae deletion strains, locus YPL051W, strain arl3, active compounds read low 1 | S. cerevisiae deletion strains, locus YPL055C, strain LGE1, active compounds read low 0.951 | S. cerevisiae deletion strains, locus YPL078C, strain atp4, active compounds read low 1.03 | S. cerevisiae deletion strains, locus YPL106C, strain sse1, active compounds read low 0.995 | S. cerevisiae deletion strains, locus YPL240C, strain hsp82, active compounds read low 1.01 | S. cerevisiae deletion strains, locus YPL241C, strain CIN2, active compounds read low 0.998 | S. cerevisiae deletion strains, locus YPL256C, strain CLN2, active compounds read low 0.964 | S. cerevisiae deletion strains, locus YPR119W, strain clb2, active compounds read low 0.994 | S. cerevisiae deletion strains, locus YPR141C, strain kar3, active compounds read low 0.981 | S. cerevisiae deletion strains, locus YPR163C, strain tif3, active compounds read low 0.992 | S. cerevisiae deletion strains, locus YPR167C, strain met16, active compounds read low 0.983 | S. cerevisiae deletion strains, strain wtn01, active compounds read low 0.932 | S. cerevisiae strains, strain wild type, active compounds read low 0.969

Reference: PubChem BioAssay AID1159580 (chemical genetic matrix, 2015)
